# Results published in PubChem BioAssay (NCI).
# About 83,000 compounds went through this panel and 20% of them were active in at least one assay; those are over-represented in the sample as a whole.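 Testing used 96-well plates and a 48-hour single-concentration exposure. Example: -40 means 40% of the starting cells died.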 Values without a mark were called inactive. Calls of active or inactive are those of the source. Rule for the calls: active = growth percent below 10; inactive = the rest.
# Columns and labels:
# Test in all cases: NCI-60 one-dose screen, 48 h (100 = growth as untreated, 0 = no growth, -100 = all killed)
# Details in all cases: 10 µM unless noted
# [1] = system: HCT-15 colon
# [2] = system: HT29 colon
# [3] = system: SNB-75 CNS
# [4] = system: SNB-19 CNS
# [5] = system: U251 CNS
# [6] = system: PC-3 prostate
# [7] = system: LOX IMVI melanoma
# [8] = system: SK-MEL-28 melanoma
# [9] = system: SK-MEL-5 melanoma
# [10] = system: UACC-62 melanoma
SMILES,growth [1],growth [2],growth [3],growth [4],growth [5],growth [6],growth [7],growth [8],growth [9],growth [10]
COc1cc2c(cc1O)CC[C@@H]1[C@@H]2CC[C@]2(C)[C@@H](OCCCN(C)C)CC[C@@H]12,-54.6% (active),-90.8% (active),-65.4% (active),-20.6% (active),-74.2% (active),-18.6% (active),-91.5% (active),,,
O=C1c2c(O)cc(O)cc2-c2c(-c3ccc(O)cc3)oc3cc(O)cc1c23,57.5%,88.8%,26.4%,44.8%,25.5%,50.5%,17.9%,,,
CC(C)(CCCN=C(N)Nc1ccc(Cl)cc1)c1ccc(F)cc1,67.1%,12.7%,60.7%,67.4%,65.5%,52.9%,57.8%,,,
C=C1C(=O)O[C@H]2[C@H]1CC/C(COC(=O)NCc1ccc(OC)c(OC)c1)=C\CC[C@@]1(C)O[C@@H]21,50.7%,28.8%,58.7%,87.2%,86.5%,78.4%,69.4%,,,
O=C1Nc2c(ccc(Cl)c2Cl)/C1=C\c1cc(C(F)(F)F)cc(C(F)(F)F)c1,-80.8% (active),-26.5% (active),13.7%,21.7%,-54.2% (active),0.08% (active),-90.1% (active),-21% (active),,
COc1ccc(CN2c3ccccc3Oc3ccccc32)cc1O,28.1%,72.7%,27.4%,34.9%,24%,31.4%,39.5%,,,
COc1cc(-c2nc3ccccc3[nH]2)ccc1OCC(=O)N=Nc1c(O)[nH]c2ccc(Cl)cc12,77.4%,-59% (active),-88.4% (active),-93.1% (active),-95% (active),-73% (active),-97.1% (active),,,
C=C1C(=O)O[C@H]2[C@H]1CC/C(COC(=O)NCCc1ccc(OC)c(OC)c1)=C\CC[C@@]1(C)O[C@@H]21,61.7%,32.8%,61.2%,90.1%,76.8%,78.8%,75%,,,
CCC#CC[C@H](O)C/C=C1/C(=O)C=C[C@@H]1C/C=C\CCCC(=O)OC,3.26% (active),-80.2% (active),43.5%,23.8%,0.174% (active),1.55% (active),-72.2% (active),,,
COc1cccc(-c2nc(SCC(=O)Nc3ccc(C(=O)/C=C/c4ccc(OC)c(OC)c4)cc3)[nH]c(=O)c2C#N)c1,83.6%,102%,71.8%,76.3%,85.3%,100%,81.4%,,,
COc1cc(-c2nc(C(=O)NCC(=O)NO)nn2-c2ccc(Cl)cc2)cc(OC)c1OC,101%,96.4%,87.7%,100%,96.1%,87.9%,95.9%,,,
CCN(CC)c1ccc2c(c1)Oc1nc(N)c(C#N)c(N)c1C2Sc1ccc(SC)cc1 (stereo unspecified),-14.3% (active),-76.6% (active),-54.9% (active),-64.1% (active),-92% (active),-28.5% (active),-96.9% (active),-9.16% (active),,
COc1ccc(NC2=C(Sc3nc(C)cc(C)n3)C(=O)N(Cc3ccccc3)C2=O)cc1Cl,73.8% [30 µM],60.1% [30 µM],84.4% [30 µM],95.4% [30 µM],86.9% [30 µM],,93.2% [30 µM],103% [30 µM],57.9% [30 µM],71.5% [30 µM]
CC(=O)OCCC/C(=C/c1cc2ccccc2c2ccccc12)[N+](=O)[O-],-81.8% (active),-44.7% (active),-93.6% (active),-91.1% (active),-95.4% (active),,-70.6% (active),,-100% (active),-90.2% (active)
COc1cc(C2CC(=O)c3ccccc3N2)cc(OC)c1OC (stereo unspecified),102%,77.8%,94.7%,97.1%,88.5%,,104%,,99.5%,94.1%
O=C1C=CC(=O)N1c1ccc2c(c1)Cc1cc(F)ccc1-2,97.1%,95%,75.8%,90.7%,88.9%,,104%,,98.1%,91.6%

SMILES,growth [1],growth [2],growth [3],growth [4],growth [5],growth [6],growth [7],growth [8],growth [9],growth [10]
C#CCOc1ccc2ncnc(Nc3cccc(CNC(=O)CCl)c3)c2c1,45.2% [8.25 µM],35% [8.25 µM],15.5% [8.25 µM],60.7% [8.25 µM],10.1% [8.25 µM],,53.9% [8.25 µM],69% [8.25 µM],14.5% [8.25 µM],40.3% [8.25 µM]
Cc1cc(Nc2ccc(C)c(Cl)c2)n2nc(C(F)(F)F)nc2n1,66.9%,25.5%,-30.7% (active),37.4%,-18.3% (active),,12.2%,,75.4%,66.9%
Cn1cc(-c2nonc2-c2c[nH]c3ccccc23)c2cccnc21,23.5%,12.4%,21.2%,46.4%,26%,,43%,61.5%,26.3%,41.5%
O=C1c2cccc3cccc(c23)C(=O)N1CCCCCN1CCN(CCCCCOc2ccc(-c3nc4ccc(N5CCOCC5)cc4[nH]3)cc2)CC1,80.4%,44.3%,112%,129%,99.6%,,56.4%,95.7%,96.7%,75%
CN1C(=O)C2(SCC(C(=O)NCc3ccccc3)N2C(=O)C2CCCCC2)c2ccccc21 (stereo unspecified),99.2%,102%,47.2%,98.5%,98.3%,82.8%,91.6%,113%,,
CCN(CC)CCCCNc1c2ccc(Cl)cc2nc2ccc(OC)cc12,-21.2% (active),3.91% (active),-95.3% (active),1.53% (active),-9.07% (active),-45.9% (active),-57.3% (active),-82.5% (active),,
CCOC(=O)c1csc(NC(=O)COc2cccc(/C=C3\CSc4ccccc4C3=O)c2)n1,89%,-34.2% (active),-33.7% (active),81.3%,-54.2% (active),,-93.9% (active),89.3%,54.5%,64.4%
COc1ccc(C2C(C#N)=C(N)Oc3n[nH]c(-c4cccs4)c32)cc1I (stereo unspecified),81.4%,98.4%,77.9%,87.1%,90.6%,85.8%,89%,108%,,
CCOC(=O)c1sc2nc(-c3cccc(O)c3)nc(N3CCOCC3)c2c1C,43.7%,98.2%,21.1%,69.2%,58.5%,,57.3%,,52.7%,71.8%
CCN(CC)S(=O)(=O)c1ccc(OC)c(NC(=O)c2[nH]c(C)c3c2CCCCC3=O)c1,18.9%,14.5%,9.16% (active),45.2%,43.6%,,9.93% (active),,-21.8% (active),16.2%
Nc1n[nH]c2ccc([C@@H]3Nc4ccc5cn[nH]c5c4[C@H]4C5CCC(C5)[C@@H]34)cc12 (stereo partly specified),15%,13.1%,-12.5% (active),31.4%,23%,16.4%,31.9%,61%,,
NC(CSC(c1ccccc1)(c1ccccc1)c1ccc(Cl)cc1)C(=O)O (stereo unspecified),19.3%,2.26% (active),20.9%,37.9%,12.2%,,36%,33.4%,10.6%,7.9% (active)
C#CCOc1ccc2ncnc(N3CCC(NC(=O)CCl)CC3)c2c1,67.7% [8.25 µM],64.9% [8.25 µM],24.2% [8.25 µM],77.9% [8.25 µM],66.1% [8.25 µM],,78.1% [8.25 µM],77.5% [8.25 µM],75% [8.25 µM],72.7% [8.25 µM]
Cn1ncc2c(=O)nc3c(-c4ccccc4)n[nH]n3c21,104%,103%,96.3%,99.1%,110%,,115%,,110%,96.7%
COc1nc2c(c(=O)n1C)CN(Cc1ccccc1)C=N2,105%,109%,78%,91.1%,115%,,98.1%,108%,111%,116%
